Measured values from PubChem BioAssay AID953 (National Center for Advancing Translational Sciences (NCATS), 2007).
This is one part of the list. Inconclusive results are not listed. Active and inactive are the calls of the source. The call rests on the fitted dose curve; in most records, active means well fitted curve in the direction sought with a large enough effect; inconclusive means small, poorly fitted or top-dose-only effect, or effect the other way, or another doubt; inactive means no such curve, though single readings can be large or run the other way.

Test: Confirmation Concentration-Response Assay for Agonists of the Thyroid Stimulating Hormone Receptor: Activators of Intracellular cAMP Concentrations in Parental HEK 293
Source text: NIH Chemical Genomics Center [NCGC] NIH Molecular Libraries Screening Centers Network [MLSCN] MLSCN Grant: 1 X01 MH080680-01 PI Name: Dr. Marvin Gershengorn NCGC Assay Overview: This cell based assay utilized a cyclic nucleotide gated ion channel (CNG) as a biosensor for cAMP induction. HEK 293 cells stably expressing the modified CNG were purchased from BD biosciences (http://www.atto.com/products/actone/features_benefits.shtml) . Stimulation of cAMP production causes the CNG to open and subsequent membrane depolarization to occur. A fluorescent membrane potential dye (BD biosciences) was utilized to detect cAMP stimulation in cells. The cells were maintained in DMEM medium (Invitrogen) containing 10 % FBS (Hyclone), 100 units/ml Penicillin, 100 ug/ml Streptomycin (Invitrogen), and 250 ug/ml Geneticin (Invitrogen) and 1 ug/ml Puromycin (Invitrogen) at 37C in 5% CO2. […]
NCGC Assay Protocol Summary: High Throughput Screening. […] 23 nl/well compound or control was then added to the assay plates, which were incubated for additional 30 min before reading a Envision fluorescence plate reader (Perkin Elmer) in bottom-read mode for fluorescence intensity (emission at 590 nm). Keywords: cAMP, CNG Ion Channel, quantitative high throughput screening, qHTS, HTS, probe identification, CNG, cAMP, cyclic nucleotide gated ion channel PubChem

| SMILES | outcome |
| --- | --- |
| CCOC(=O)C1=C(C)OC(N)=C(C(=O)OC)C12C(=O)Nc1ccc(Br)cc12 (configuration not stated) | inactive |
| C=CCN1C(=O)C2(C(C(=O)OCC)=C(N)Oc3c2c(=O)oc2ccccc32)c2ccccc21 (configuration not stated) | inactive |
